Six1-Eya2 blk: qHTS Assay for Inhibitors of the Six1/Eya2 Interaction; Homeobox protein SIX1 (Homo sapiens) + Protein phosphatase EYA2 (Homo sapiens), …; AlphaScreen GST-Six1/His-Eya2 binding, biochemical; active compounds read low; activity change, % (no concentration beside the values); 360,000 compounds, 0.56% hits; in the data active = activity change below about -65%; inconclusive = mostly about -30% to -63%
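Compounds are tested against tagged Six1 and Eya2 proteins bridged by glutathione donor and nickel acceptor beads; after a one-hour incubation at 37 °C without light, AlphaScreen emission is recorded.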
TDP1 cell CPT: qHTS for Inhibitors of human tyrosyl-DNA phosphodiesterase 1 (TDP1): qHTS in cells in presence of CPT | Potency, µM (highest dose often 46.2 µM), for the others: top-dose activity change, negative = growth inhibition, actives largely listed as inhibitors | 420,000 compounds, 12% hits | chicken DT40 Tdp1-/-;hTDP1 cells + 20 nM CPT, ATP luminescence, 48 h; also: potency is read from the fitted curve at half-maximal effect; nearly all actives have a fitted effect of over 55% in size
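Chicken DT40 Tdp1-/- cells stably complemented with human TDP1 were seeded at 400 cells/well in medium containing 20 nM camptothecin, exposed to pin-transferred compounds, and grown at 37 °C for at least 48 hr. Viability was read as ATP luminescence.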
TDP1 cell noCPT: qHTS for Inhibitors of human tyrosyl-DNA phosphodiesterase 1 (TDP1): qHTS in cells in absence of CPT | DT40 Tdp1-/- hTDP1 cells, no CPT, ATP luminescence, 48 h | 420,000 compounds, 15% hits | AID 686978, 2013 | Potency, µM (titrated, usually from 46.2 µM), for inactives: at the top dose activity change, negative = growth inhibition, most hits filed as inhibitors; also: potency is read from the fitted curve at half-maximal effect; nearly all actives have a fitted effect of over 55% in size
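Compound effects on proliferation are scored in DT40 Tdp1-/-;hTDP1 cells in the absence of CPT. ATP levels (CellTiter-Glo luminescence) are recorded after a ≥48 hr, 37 °C incubation.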
IL-1B inflam inh: qHTS for Inhibitors of Inflammasome Signaling: IL-1-beta AlphaLISA Primary Screen. THP-1 LPS/ATP IL-1B secretion, AlphaLISA, 16 h; active compounds read low. activity change, % at 57.5 µM. 360,000 compounds, 4.7% hits. AID 743279, 2014; in the data active = activity change below about -50%; inconclusive = mostly about -30% to -49%
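Secreted IL-1B measured by AlphaLISA bead assay after 16 h compound exposure of THP-1 cells; compounds (final up to 57.5 uM) added 1 h before LPS (250 ng/mL) and ATP (1.25 mM) stimulation; lower signal means less secretion.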
CtBP-E1A blk: qHTS Assay for Inhibitors of the CtBP/E1A Interaction; CtBP / adenovirus E1A interaction (AlphaScreen); AlphaScreen GST-E1A/His-CtBP binding, 1536-well; active compounds read low; activity change, % (test concentration not listed); 340,000 compounds, 0.49% hits; in the data active = activity change below about -65%; inconclusive = mostly about -30% to -63%
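In 5 uL wells, 23 nL compound meets equimolar GST-E1A and His-CtBP (5X stock 125 nM each) for 2 h, 37 °C. Beads (5X, 50 ug/mL) then 1 h, 37 °C, dark.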
TDP1 inh: qHTS Assay for Inhibitors of Tyrosyl-DNA Phosphodiesterase (TDP1) | Tyrosyl-DNA phosphodiesterase 1 (Homo sapiens), Q9NUW8 | recombinant TDP1, AlphaScreen DNA substrate cleavage | Potency, µM (highest dose often 130 µM), for the others: at the highest dose activity change, negative = inhibition, most hits filed as inhibitors | 350,000 compounds, 0.28% hits | AID 485290, 2010; also: potency is read from the fitted curve at half-maximal effect; nearly all actives have a fitted effect of over 40% in size
Target sequence (Q9NUW8 whole entry, looked up): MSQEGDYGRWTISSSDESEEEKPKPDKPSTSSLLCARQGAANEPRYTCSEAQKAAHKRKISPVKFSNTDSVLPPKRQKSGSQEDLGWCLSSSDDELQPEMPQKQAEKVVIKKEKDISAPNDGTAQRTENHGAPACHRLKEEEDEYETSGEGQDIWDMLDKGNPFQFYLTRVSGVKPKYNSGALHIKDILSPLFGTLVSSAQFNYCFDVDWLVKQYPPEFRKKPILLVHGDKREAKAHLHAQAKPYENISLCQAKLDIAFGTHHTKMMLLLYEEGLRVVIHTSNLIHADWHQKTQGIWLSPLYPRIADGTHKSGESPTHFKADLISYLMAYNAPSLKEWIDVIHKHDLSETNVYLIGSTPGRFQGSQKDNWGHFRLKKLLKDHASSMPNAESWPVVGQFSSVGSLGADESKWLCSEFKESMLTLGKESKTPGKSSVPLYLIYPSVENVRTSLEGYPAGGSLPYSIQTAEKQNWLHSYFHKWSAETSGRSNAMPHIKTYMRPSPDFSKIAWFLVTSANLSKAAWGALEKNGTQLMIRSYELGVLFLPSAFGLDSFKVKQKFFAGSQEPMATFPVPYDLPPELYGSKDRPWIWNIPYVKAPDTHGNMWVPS
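E. coli-derived human Tdp1, 1 nM final. Cpd preinc 15 min RT; substrate 15 nM final, 5 min RT; AS bead mix 10 ug/ml final, 10 min RT. Signal loss = tyrosine-FITC cleavage. No-enzyme wells = max signal.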
* = called active by the depositor; ? = inconclusive; nt = no result given; [ ] = remark or other dose. This is a sample that favours compounds with a hit; in the whole collection about 18% have one here. Unless noted, calls follow the shape of the dose curve; as a rule, active = well fitted curve in the direction sought with a large enough effect; inconclusive = small, poorly fitted or top-dose-only effect, or another doubt; inactive = no such curve, though single readings can be large; an effect the other way counts as inactive or inconclusive. % is scaled to controls: 0 for no effect and ±100 for the full control effect.

SMILES | Six1-Eya2 blk | TDP1 cell CPT | TDP1 cell noCPT | IL-1B inflam inh | CtBP-E1A blk | TDP1 inh
CCN(CC)CCNC(=O)c1c(C)n(-c2ccccc2)c2cc(Br)c(OC)cc12 | -3 | ? | 18µM* | ? | -17 | 4%
CC(=O)N1CCN(S(=O)(=O)c2cccc(C(=O)OCC(=O)N(Cc3ccccc3)C(C)(C)C)c2)CC1 | 0 | -22% | -23% | 9 | 3 | -6%
Cc1cc(C)cc(N2CCn3c2nc2c3c(=O)n(C/C=C/c3ccccc3)c(=O)n2C)c1 | nt | -3% | -6% | nt | nt | 8%
CCOc1ccc(-c2cc3nc(C4CCN(C(=O)OC(C)(C)C)CC4)c(C(=O)Nc4ccc(C)cc4Cl)cn3n2)cc1 | nt | ? | ? | nt | nt | 1%
Cc1ccc2oc(-c3cccc(NC(=O)c4cccc5c(Cl)cccc45)c3)nc2c1 | nt | 1% | 5% | nt | nt | 10%
COc1ccc(/C=N/NC(=O)c2ccc(NC(C)=O)cc2)cc1COc1ccc(F)cc1F | -4 | ? | -14% | 0 | 3 | nt
CCN1CCN(c2cc(C)c3cc(NC(=O)c4cc(OC)c(OC)c(OC)c4)ccc3n2)CC1 | nt | ? | ? | nt | nt | 4%
O=C(N/N=C/c1cc([N+](=O)[O-])ccc1O)c1ccc2c(c1)OCCO2 | -81* | 2.1µM* | 1.5µM* | 18 | 0 | 8%
O=C(NC(=S)N1CCN(C/C=C/c2ccccc2)CC1)c1ccc(F)cc1 | -10 | ? | ? | -5 | -5 | 3%
COc1ccccc1C(=O)Nc1nc2ccccc2[nH]1 | -15 | 4.6µM* | 1.8µM* | -25 | -5 | -5%
COc1ccc(/C=C/c2cnc3ccccc3n2)cc1OC | nt | ? | 20µM* | nt | nt | nt
COc1cccc(CNC(=O)Cc2c(C)c3ccc(OC)c(C)c3oc2=O)c1 | nt | 1% | -3% | nt | nt | -1%
Cc1nc2ccccc2n1CCOc1ccc(F)cc1 | 10 | ? | 18µM* | -7 | nt | 4%
CO/N=C/c1c(-c2ccc(Cl)cc2)nc2cc(C)ccn12 | 27 | ? | ? | -52* | 11 | 0%
CC(C)c1ccc2oc(-c3cccc(NC(=O)c4ccc5c(c4)OCCO5)c3)nc2c1 | nt | ? | 16µM* | nt | nt | nt
O=C(C[C@@H]1C[C@@H]2c3cc(NS(=O)(=O)c4ccc(F)cc4)ccc3O[C@@H]2[C@H](CO)O1)NCc1ccc(Oc2ccccc2)cc1 | 11 | ? | ? | -11 | 25 | nt
Cc1ccc(OCC(=O)Nc2c(C)nn(-c3ccccc3)c2C)c(Br)c1 | -5 | ? | 23µM* | ? | -17 | 2%
O=C(Nc1nc(-c2ccc3c(c2)OCO3)cs1)C1COc2ccccc2O1 (configuration not stated) | -7 | -1% | ? | -21 | -16 | 5%
O=C(Cn1ncc2c(=O)oc3ccccc3c21)NCc1ccc(Cl)cc1 | nt | -1% | -6% | nt | nt | 1%
COc1cccc2sc(N3CCN(C(=O)c4ccc([N+](=O)[O-])o4)CC3)nc12 | -11 | 21µM* | 18µM* | -84* | 0 | 5%
CC(=O)N(c1ccc2oc(=O)sc2c1)S(=O)(=O)c1ccc(C(=O)O)cc1 | 9 | 1% | -16% | 12 | -17 | 6%
CC(=O)N(C)c1ccc(OCC(O)Cn2c(C)nc3ccccc32)cc1 (configuration not stated) | 6 | 5.8µM* | 6.5µM* | 0 | 5 | 1%
CC(=O)N1CCN(S(=O)(=O)c2cccc(C(=O)OCC(=O)Nc3c(Cl)cccc3C(F)(F)F)c2)CC1 | 4 | 9% | 21% | 16 | 5 | nt
O=C(Cn1c(NCCCO)nc2ccccc21)c1ccc(Cl)cc1Cl | 1 | 2% | ? | -11 | 2 | 6%
Cc1ccc(C)c(NC(=O)COC(=O)CC2c3ccccc3CCN2S(=O)(=O)c2ccc(F)cc2)c1 (configuration not stated) | 8 | -14% | ? | 0 | 6 | 5%
SMILES | Six1-Eya2 blk | TDP1 cell CPT | TDP1 cell noCPT | IL-1B inflam inh | CtBP-E1A blk | TDP1 inh
Cc1cc(C)cc(NC(=O)c2ccc(NC(=O)c3ccco3)cc2)c1 | -11 | 21µM* | ? | nt | -19 | 6%
COc1ccc(-c2noc(CSc3nnc(-c4ccncc4)n3-c3ccc(C)c(C)c3)n2)cc1 | nt | 15µM* | 13µM* | nt | nt | 14%
CCn1c2ccccc2c2cc(NC(=O)c3ccco3)ccc21 | -8 | ? | ? | -52* | -6 | 11%
Cc1ccc(NC(=O)CN(C)C(=O)COc2cccc3ccc(C)nc23)cc1 | 0 | -7% | -18% | 25 | 3 | 1%
CN1CCC/C1=C1/C(=O)N(c2ccccc2)N=C1NC(=O)Nc1cccc(Cl)c1 | -10 | 8.2µM* | 15µM* | -12 | nt | 3%
CCOc1ccc(-c2csc(-c3nc(-c4ccc(Br)s4)cs3)n2)cc1 | nt | 13% | 0% | nt | nt | 5%
COc1cc(OC)cc(C(=O)NCc2ccc(-n3cccc3)cc2)c1 | -9 | 18µM* | ? | -17 | -12 | -3%
CCCCNC(=O)C1CCN(S(=O)(=O)CCC)CC1 | nt | -20% | 0% | nt | nt | 8%
Cc1cccc(C)c1NC(=O)CCCCCC1NC(=O)NC1C (configuration not stated) | 16 | 2% | 22% | -55* | 0 | 9%
C=Cc1ccc(Cn2c(C)c(CNCCc3ccccc3C)c(C(=O)O)c2C)cc1 | nt | ? | ? | nt | nt | 5%
CN(C)C(CNC(=O)c1cccc(S(=O)(=O)Nc2ccccc2Cl)c1)c1ccco1 (configuration not stated) | 2 | ? | 1% | 54 | 0 | 6%
C/C(=N\NC(N)=S)C1C2C3CC4C5CC(C42)C1C53 (configuration not stated) | -10 | ? | 10µM* | -19 | 4 | 2%
O=[N+]([O-])c1ccc(/C=C2\C=Cc3ccccc32)cc1 | nt | 8.9µM* | ? | nt | nt | nt

Bioassay records as filed in PubChem.
